PubChem BioAssay (NCATS)
Values joined by “and” are separate entries in the source; they are usually repeats but may differ in a detail not shown here. Equal values may be shown once. Results filed as inconclusive are left out. Active and inactive are the calls of the source. Unless noted, calls come from the whole dose curve; as a rule, active = well fitted curve in the direction sought with a large enough effect; inconclusive = small, poorly fitted or top-dose-only effect, or another doubt; inactive = no such curve, though single readings can be large; an effect the other way counts as inactive or inconclusive.

What was measured:
[1] = qHTS for compounds that reverse cellular toxicity of Amyloid beta (A-beta) peptide in yeast: LOPAC Validation Assay (AID 720559);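 note: plate controls were DMSO for no effect and equimolar ferric chloride plus clioquinol rescue for full effect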
Outline: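 OD600 growth readout after 48 hr at 30 C; A-beta-toxic yeast plus pinned compounds in medium. Normalization: DMSO = negative, equimolar FeCl3 + clioquinol = positive.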

[2] = qHTS for Activators of Parkin Expression: LOPAC Validation Assay (NLuc Reporter) (AID 720572;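 note: 0% = DMSO and 100% = positive control compound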)
Outline: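 Neuronal line stably carrying a FLuc/NLuc coincidence reporter under the Parkin promoter, seeded 24 h, then dosed in 7-point series for 24 h at 37 C. NLuc luminescence read after FLuc; normalized to DMSO and positive control (100%).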

[3] = qHTS for Activators of Parkin Expression: LOPAC Validation Assay (FLuc Reporter) (AID 720573;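 note: 0% = DMSO and 100% = positive control compounds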)
Outline: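 FLuc luminescence read-out from a neuronal line expressing a Parkin-promoter-driven coincidence reporter. Cells treated 24 h at 37 C, 5% CO2 with compounds at 7 concentrations; signal increase normalized to DMSO and positive control.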

[4] = qHTS assay for small molecule agonists of the antioxidant response element (ARE) signaling pathway measured by Nrf2-dependant transcriptional activity (AID 720636; active = well fitted curve in the direction sought with a large enough effect in the repeat runs; an effect the other way counts as inactive or inconclusive;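 note: HepG2 cells with an ARE-driven luciferase reporter; % of control where 0% means no effect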)
Outline: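 First, ARE-luc HepG2 cells attached for 6 hr at 37 C in 1% dialyzed FBS medium. Next, compound or DMSO was added and incubated 16 hr. Finally, ONE-Glo reagent was added and luminescence measured after 30 min.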

[5] = qHTS assay for small molecule agonists of the antioxidant response element (ARE) signaling pathway measured by Nrf2-dependant transcriptional activity - cell viability counter screen (AID 720653; active = well fitted curve in the direction sought with a large enough effect in the repeat runs; an effect the other way counts as inactive or inconclusive; note: % is set by controls: 0 for no effect and ±100 for the full control effect); details: ARE-bla HepG2 viability, CellTiter-Glo ATP luminescence, 16 h; max response: stronger effect = lower value
Outline: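 ARE-bla HepG2 cells (2,000/well) rested 5 hrs at 37C/5% CO2, then exposed to compounds in DMSO for 16 hrs. Viability was read in the same wells as intracellular ATP by luminescence, 30 min at room temperature after reagent addition.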

[6] = target: T1, Hexokinase-4 (Homo sapiens) + Glucokinase regulatory protein (Homo sapiens) (UniProt P35557+Q14397); test: qHTS assay for inhibitors of recombinant human GCK-GKRP interaction: ADP-Glo assay (AID 743206);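 note: plate controls were DMSO plus enzyme for no effect and no enzyme for full effect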
T1 sequence (P35557 whole entry, looked up): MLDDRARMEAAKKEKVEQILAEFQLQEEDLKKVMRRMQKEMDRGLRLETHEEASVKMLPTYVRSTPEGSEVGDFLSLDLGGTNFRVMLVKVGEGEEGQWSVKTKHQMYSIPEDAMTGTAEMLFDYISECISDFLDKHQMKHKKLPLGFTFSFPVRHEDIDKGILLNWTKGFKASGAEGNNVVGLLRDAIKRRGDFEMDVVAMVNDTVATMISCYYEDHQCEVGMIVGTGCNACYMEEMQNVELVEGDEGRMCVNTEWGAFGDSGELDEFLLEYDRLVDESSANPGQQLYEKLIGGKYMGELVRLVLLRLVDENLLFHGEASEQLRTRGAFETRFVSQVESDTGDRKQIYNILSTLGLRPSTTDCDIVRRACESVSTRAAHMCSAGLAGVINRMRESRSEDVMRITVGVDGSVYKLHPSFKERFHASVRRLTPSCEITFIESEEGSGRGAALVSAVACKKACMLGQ
T1 sequence (Q14397 whole entry, looked up): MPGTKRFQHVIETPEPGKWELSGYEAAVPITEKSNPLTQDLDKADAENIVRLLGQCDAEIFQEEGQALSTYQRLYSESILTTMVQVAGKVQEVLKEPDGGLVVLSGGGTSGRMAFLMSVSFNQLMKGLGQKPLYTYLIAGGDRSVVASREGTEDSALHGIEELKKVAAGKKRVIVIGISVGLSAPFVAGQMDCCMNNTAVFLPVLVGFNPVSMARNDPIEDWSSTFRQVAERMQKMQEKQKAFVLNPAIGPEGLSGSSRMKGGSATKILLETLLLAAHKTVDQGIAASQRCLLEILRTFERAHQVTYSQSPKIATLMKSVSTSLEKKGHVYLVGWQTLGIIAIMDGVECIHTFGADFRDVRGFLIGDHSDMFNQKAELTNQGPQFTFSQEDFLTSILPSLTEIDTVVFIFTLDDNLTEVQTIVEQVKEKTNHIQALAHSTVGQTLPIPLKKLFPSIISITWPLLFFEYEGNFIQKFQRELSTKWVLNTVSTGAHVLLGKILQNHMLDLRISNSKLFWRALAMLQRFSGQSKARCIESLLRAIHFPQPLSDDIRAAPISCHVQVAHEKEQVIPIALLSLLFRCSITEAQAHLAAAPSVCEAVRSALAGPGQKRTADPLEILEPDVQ
Outline: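 GST-GCK and FLAG-GKRP (15 nM each in the dispensed mix, with 2 uM S6P) react with 0.4 mM ATP and 5 mM glucose (final) in Hepes pH 7.6 for 60 min at room temperature. ADP is measured by ADP-Glo luminescence.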

[7] = target: T1, Hexokinase-4 (Homo sapiens) + Glucokinase regulatory protein (Homo sapiens); test: qHTS assay for inhibitors of recombinant human GCK-GKRP interaction: HTRF assay (AID 743207);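 note: 0% = DMSO with GCK present and -100% = DMSO wells lacking GCK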
Outline: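 HTRF read-out (ex 320 nm; 615/665 nm emission) after 60 min RT equilibration of 5 nM GST-GCK, 5 nM FLAG-GKRP, 2 uM S6P, compound and anti-FLAG/anti-GST detection antibodies; signal normalized between DMSO wells with and without GCK.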

[8] = qHTS Assay for Identifying Gametocytocidal Compounds (AID 743244);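 note: % is set by controls: 0 for no effect and ±100 for the full control effect; actives lower the fluorescent signal which means gametocytes are killed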; details: P. falciparum 3D7 stage III-V gametocytes, alamarBlue, 72 h; max response: stronger effect = lower value
Outline: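 Compounds are pinned into medium, gametocytes (stage III–V, 3D7, 20,000 cells/well) added, and plates held 72 h at 37 °C in 5% CO2. AlamarBlue follows for 24 h before fluorescence reading.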

[9] = qHTS assay for cell viability of HEK293 cells (AID 743288); details: ATP luminescence (CellTiter-Glo), 18 h; max response: stronger effect = lower value; note: % is set by controls: 0 for no effect and ±100 for the full control effect; nearly all actives have a fitted effect of over 50% in size
Outline: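 Environmental chemicals tested in qHTS format against parental HEK293 cells; 18 h treatment, 37 C; read-out ATP luminescence (CellTiter-Glo), 30 min RT development.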

[10] = qHTS assay for cell viability of the p53RE-bla HCT-116 cell line (AID 743292); note: % is set by controls: 0 for no effect and ±100 for the full control effect; nearly all actives have a fitted effect of over 55% in size
Outline: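 Quantitative high-throughput format: compounds in DMSO were pinned onto p53RE-bla HCT-116 cells (4,000/well) and incubated 16 h at 37 C. Total intracellular ATP, read by CellTiter-Glo luminescence, reflects viable cell number.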

[11] = qHTS profiling of the MIPE4 collection as inhibitors of Plasmodium falciparum (3D7) proliferation (AID 743344; call rule not given here;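 note: scaled between DMSO vehicle wells and 0.29 µM artemisinin as full inhibition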); details: P. falciparum 3D7 in erythrocytes, SYBR Green DNA fluorescence, 72 h; at 28.5 µM (top of the series) unless noted
Outline: (§1)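 Erythrocytes infected with P. falciparum (0.3% parasitemia, 2.5% hematocrit) incubated with compounds 72 h at 37 C, 5% CO2. Lysis with saponin/Triton buffer containing SYBR Green I, overnight at room temperature in the dark; DNA fluorescence (485/535 nm) normalised to 0.29 uM artemisinin and DMSO.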

[12] = qHTS profiling of the MIPE4 collection as inhibitors of Plasmodium falciparum (DD2) proliferation (Rep 2) (AID 743346; call rule not given here); details: P. falciparum Dd2 in erythrocytes, SYBR Green DNA, 72 h; at 28.5 µM (top of the series) unless noted
Outline: as §1

[13] = qHTS profiling of the MIPE4 collection as inhibitors of Plasmodium falciparum (HB3) proliferation (AID 743347; call rule not given here;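 note: plate controls were DMSO vehicle wells for no effect and artemisinin wells for full effect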); details: P. falciparum HB3 in erythrocytes, SYBR Green DNA, 72 h; at 28.5 µM (top of the series) unless noted
Outline: as §1

[14] = High-throughput drug toxicity screening in the BPDCN cell line Gen2.2 (AID 1224824; call rule not given here;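 note: cells exposed to compounds for 48 h before reading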); details: Gen2.2 BPDCN cells; at 45.8 µM (top of the series) unless noted
Outline: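 CellTiter-Glo luminescence after 48 h compound exposure of Gen2.2 cells; percent activity set with DMSO as 100% and bortezomib (9.2 uM final) as 0%. Cells seeded at 500 per well, RPMI + 10% FBS, 37 °C.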

[15] = qHTS profiling for inhibitors of Plasmodium falciparum (3D7) proliferation (AID 743322; call rule not given here;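 note: infected erythrocytes exposed to compound for 72 h before lysis; 100% = DMSO vehicle wells and 0% = 0.29 µM artemisinin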); details: P. falciparum 3D7 proliferation, at 28.7 µM (top of the series)
Outline: as §1

[16] = qHTS profiling for inhibitors of Plasmodium falciparum (DD2) proliferation (AID 743323; call rule not given here); details: at 28.7 µM (top of the series), lower = more inhibition
Outline: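 1536-well qHTS; infected RBCs 0.3% parasitemia/2.5% Hct final; cpd 72 h 37 C 5% CO2; lysis buffer + SYBR Green I, o/n RT dark; FI 485/535; norm. to 0.29 uM artemisinin and DMSO, plate-stack corrected.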

[17] = qHTS profiling of the MIPE4 collection as inhibitors of Plasmodium falciparum (DD2) proliferation (AID 743345; call rule not given here); details: P. falciparum Dd2 in erythrocytes, SYBR Green DNA, 72 h; at 28.5 µM (top of the series) unless noted
Outline: as §1

[18] = target: T1, Hexokinase-4 (Homo sapiens) + Glucokinase regulatory protein (Homo sapiens); test: qHTS assay for inhibitors of recombinant human GCK-GKRP interaction: Diaphorase-coupled assay (AID 743205)
Outline: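 Resorufin fluorescence (525/590 nm), read each minute over 30 min, reports GCK activity coupled via G6PDH and diaphorase. Reaction: 10 nM GST-GCK, 10 nM FLAG-GKRP, 5 mM glucose, 0.4 mM ATP, 0.15 mM NADP+, 0.1 mM resazurin.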

[19] = qHTS assay for small molecule antagonists of the retinoid-related orphan receptor gamma (ROR-gamma) signaling pathway - cell viability counter screen (AID 720652; active = well fitted curve in the direction sought with a large enough effect in the repeat runs; an effect the other way counts as inactive or inconclusive;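 note: CHO reporter cells with doxycycline-induced ROR-gamma expression; compound exposure lasted 16 hr before ATP read; % is set by controls: 0 for no effect and ±100 for the full control effect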)
Outline: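 CHO cells carrying TET-inducible ROR and RORE-luciferase reporter, plated 5 hr, then dosed with compound plus doxycycline. After 16 hr at 37 C, viability read as intracellular ATP by CellTiter-Glo luminescence.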

Structure (SMILES) | outcome [1] | outcome [2] | Potency [3] | outcome [4] | max response [5] | Potency [6] | Potency [7] | max response [8] | max response [9] | Potency [10] | parasite growth, % of DMSO control [11] | parasite growth, % of control (lower = inhibition) [12] | growth, % of control [13] | cell viability, % of control (lower = more cytotoxic) [14] | remaining parasite growth % (stronger effect = lower value) [15] | activity, percent of control [16] | parasite growth remaining, % of DMSO control (lower = more inhibition) [17] | Potency [18] | Potency [19]
N[C@@H](Cc1c[nH]c2ccc(O)cc12)C(=O)O | inactive | inactive | inactive | inactive | -3.27% (inactive) | inactive | inactive | -0.101% (inactive) and -5.53% (inactive) | 3.87% (inactive) | inactive | 101% | 132% | 99.6% | 126% |  |  |  |  | 
CN(C)CCOC(c1ccccc1)c1ccccc1 | inactive | inactive | inactive | inactive | -12% (inactive) | inactive | inactive | -13.8% (inactive) and 10.9% (inactive) | -15% (inactive) | inactive | 90.6% | 41.2% | 100% | 136% | 85.5% | 32.1% | 39.2% |  | 
CS(=O)(=O)Nc1ccc([N+](=O)[O-])cc1Oc1ccccc1 | inactive | inactive | inactive |  |  | inactive | inactive | -0.179% (inactive) and 5.92% (inactive) |  |  | 87.3% | 84.4% | 92.7% | 111% |  |  | 94.3% | inactive | 
Cc1cnc(C(=O)NCCc2ccc(S(=O)(=O)NC(=O)NC3CCCCC3)cc2)cn1 | inactive | inactive | inactive |  |  | inactive | inactive | 32.6% (inactive) and 12.5% (inactive) |  |  | 7.98% | 9.38% | 3.73% | 112% |  |  | 12.7% | inactive | 
CC(C)NCC(O)c1ccc(O)c(O)c1 (stereo not drawn) | inactive | inactive | inactive | inactive | 0.482% (inactive) and -3.43% (inactive) | inactive | inactive | -2.95% (inactive) | 0.858% (inactive) and -11.4% (inactive) | inactive | 10.6% | 9.11% | 9.05% | 46.4% |  |  | 91.4% |  | inactive
Cc1cn([C@H]2C[C@H](N=[N+]=[N-])[C@@H](CO)O2)c(=O)[nH]c1=O | inactive | inactive | inactive | inactive | -2.6% (inactive) | inactive | inactive | 21.9% (inactive) and 0.942% (inactive) and 16% (inactive) | -21.7% (inactive) | inactive | 412% | 117% | 588% | 59.6% |  |  | 109% | inactive | inactive
